Assay outcomes from PubChem BioAssay.
Compounds with a hit are over-represented: about 3% of the library has one in this group of screens.
HIF-2a inh: HIF-2a reporter inhibitors, primary screen, luminescence, 786-0 RCC cells; 786-0 RCC cells HIF-2a reporter, luciferase luminescence, overnight; inhibition, % at 18.8 µM; 360,000 tested, 0.72% active; AID 624352, 2012;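 active = inhibition of the luminescence signal of 40% or more relative to plate controls, in a single-dose primary screen at 18.75 µM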
Peg3 promoter: Peg3 promoter-driven luciferase inhibitors, primary screen, cell-based, HeLa, luciferase luminescence; HeLa PEG-Prom luciferase reporter, overnight; inhibition, % at 20 µM; 360,000 tested, 1.7% active;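 active = inhibition of at least 50% at 20 µM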
KKLEB tox: cytotoxicity in KKLEB CF airway cells, primary screen, cytotoxicity control for CF NF-kB inhibitor project, cell-based, uHTS, fluorescence assay plates. KKLEB CF airway cells viability, ATPlite luminescence, overnight; stronger effect = lower value; cells stimulated with P. aeruginosa culture filtrate. activity change (cytotoxicity), % at 5 µM. 360,000 tested, 0.36% active. AID 602141, 2011;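 active = corrected activity change at or below -50% at 5 µM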
TRPM1 prom inh: inhibitors of MITF-dependent TRPM1 promoter reporter, primary screen, cell-based, SK-MEL-5, single point, luciferase; AID 488899, 2010; 330,000 tested, 0.83% active; inhibition, % at 12.5 µM; SK-MEL-5 TRPM1 promoter luciferase, 24 h;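 active = mean inhibition across replicates of 60% or more, whatever share of single replicates reaches that level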
ABHD5-PLIN5 inh: ABHD5-PLIN5 interaction inhibitors, primary screen, cell lysate, split luciferase complementation, luminescence; 360,000 tested, 0.78% active; inhibition, % at 4 µM; AID 602281, 2012; Perilipin-5 (Homo sapiens) + 1-acylglycerol-3-phosphate O-acyltransferase ABHD5 (Homo …; Split G. princeps luciferase complementation, 4 h;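 active = inhibition above the mean inhibition across every tested compound plus 3 SD, cut at about 22% in these data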;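 also: 0% = DMSO only wells and the 100% control is not disclosed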
CF NFkB inh: inhibitors of PAF-induced NF-kB signaling, primary screen, cell-based, GFP fluorescence, uHTS | inhibition, % at 5 µM | KKLEB NF-kB-GFP reporter, GFP fluorescence overnight | 360,000 tested, 0.86% active;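 active = at least 50% inhibition at 5 µM, scaled per plate between neutral and stimulator controls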;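 also: PAF is a Pseudomonas aeruginosa culture filtrate used as stimulus; plate controls were PAF-stimulated DMSO wells for no effect and unstimulated DMSO wells for full effect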
Mdm2 MdmX conf: retested Mdm2-MdmX interaction blockers, confirmation, cell-based, luminescence, single concentration, set 2 | shares compounds with HIF-2a inh | SaOS-2 split-luciferase Mdm2/MdmX complementation | inhibition, % at 8 µM | 740 tested, 99% active;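 active = mean inhibition of the luminescence signal across two replicates at or above 26 percent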
Target sequence (O15151 whole entry, looked up): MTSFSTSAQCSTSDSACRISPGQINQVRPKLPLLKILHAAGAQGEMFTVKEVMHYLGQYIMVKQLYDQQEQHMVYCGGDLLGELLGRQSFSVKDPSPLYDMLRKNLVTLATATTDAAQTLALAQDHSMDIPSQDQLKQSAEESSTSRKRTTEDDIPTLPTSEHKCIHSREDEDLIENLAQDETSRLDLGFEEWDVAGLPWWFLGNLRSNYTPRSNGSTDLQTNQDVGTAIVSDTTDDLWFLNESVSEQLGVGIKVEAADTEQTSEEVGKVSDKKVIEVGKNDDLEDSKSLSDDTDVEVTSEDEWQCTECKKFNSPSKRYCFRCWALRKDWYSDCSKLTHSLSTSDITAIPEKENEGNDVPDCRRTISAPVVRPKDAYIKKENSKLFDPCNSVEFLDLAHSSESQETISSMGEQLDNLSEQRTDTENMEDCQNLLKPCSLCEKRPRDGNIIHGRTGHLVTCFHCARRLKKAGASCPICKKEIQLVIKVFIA
Target sequence (Q00987 whole entry, looked up): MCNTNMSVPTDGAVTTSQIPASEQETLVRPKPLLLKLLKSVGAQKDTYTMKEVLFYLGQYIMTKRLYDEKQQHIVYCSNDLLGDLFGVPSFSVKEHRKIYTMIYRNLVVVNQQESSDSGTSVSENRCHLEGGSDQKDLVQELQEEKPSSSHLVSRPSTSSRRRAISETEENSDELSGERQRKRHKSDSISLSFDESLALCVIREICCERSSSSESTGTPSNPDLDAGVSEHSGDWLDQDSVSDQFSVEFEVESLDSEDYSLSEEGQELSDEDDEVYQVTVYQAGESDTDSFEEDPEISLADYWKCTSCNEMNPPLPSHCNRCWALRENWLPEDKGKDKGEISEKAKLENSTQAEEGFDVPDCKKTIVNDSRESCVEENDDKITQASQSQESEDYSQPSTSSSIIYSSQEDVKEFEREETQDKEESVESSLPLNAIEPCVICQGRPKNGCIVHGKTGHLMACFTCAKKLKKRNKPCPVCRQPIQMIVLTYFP
HIF-2a inh conf: HIF-2a reporter inhibitor retest, confirmation, luminescence, 786-0 RCC cells | shares compounds with HIF-2a inh | HIF-2a luciferase reporter luminescence, overnight | inhibition, % at 18.8 µM | 1,800 tested, 56% active;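 active = mean inhibition across four replicates of at least 40 percent at the single tested concentration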
HIF-1a cs: HIF-1a luciferase reporter signal reduction – MiaPaCa-2 cells, single concentration, counter-screen for HIF-2a inhibitor project, confirmation; shares compounds with HIF-2a inh; MiaPaCa-2 HIF-1a luciferase reporter, desferoxamine, overnight; inhibition, % at 18.8 µM; 1,800 tested, 72% active;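 active = mean inhibition of the reporter signal across four replicates at the single tested dose of 50% or more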
* = called active by the depositor; ? = inconclusive; . = not tested or not shown.

SMILES	HIF-2a inh	Peg3 promoter	KKLEB tox	TRPM1 prom inh	ABHD5-PLIN5 inh	CF NFkB inh	HIF-2a inh conf	HIF-1a cs	others
Nc1[nH]c(C(=O)c2ccccc2)c(-c2ccc(Cl)cc2Cl)c1C(=O)NCCc1c[nH]c2ccccc12	-40	.	.	.	-2	.	.	.
Cc1ccc(-n2ccnc(SCC(=O)NC3CCCCC3)c2=O)cc1F	-28	-8	6	6	-38	2	.	.
CCOC(=O)c1cccc(NC(=O)Nc2ccc(OCC)cc2)c1	62*	-136	1	-30	-9	-14	61*	-17
C/C(=N\Nc1cc(C)nc(-c2ccccc2O)n1)c1ccccc1O	-51	27	-19	-14	-3	80*	.	.	Mdm2 MdmX conf=73*
CCCCCCCCCCCCCCCCn1cc[n+](CC(C)=O)c1	56*	96*	-67*	39	20	67*	64*	106*
O=C(Nc1ccc(N2CCOCC2)c(Cl)c1)c1ccc([N+](=O)[O-])o1	81*	106*	-21	?	-3	74*	29	77*
CCN(CC)CCNC(=O)c1cc(-c2cccnc2)nc2ccc(S(=O)(=O)N3CCC(C)CC3)cc12	64*	72*	-10	88*	2	-2	-1	100*	Mdm2 MdmX conf=102*
c1ccc(COc2ccc(OCCN3CCCC3)cc2)cc1	-142	-82	-8	-57	9	7	.	.
Cc1ccccc1C(=O)N1CCN(c2ccc(NC(=O)c3ccc([N+](=O)[O-])o3)cc2)CC1	96*	101*	-20	81*	8	64*	0	100*
Cc1c(C(=O)Nc2nonc2-c2ccc(F)cc2)oc2ccc(F)cc12	-7	39	-17	11	0	17	.	.	Mdm2 MdmX conf=90*
COc1ccc(OC)c(S(=O)(=O)ON2C(=O)c3ccccc3C2=O)c1	57*	54*	0	31	-5	-10	60*	23
COCCN1CCn2c(nc3cc([N+](=O)[O-])ccc32)C1	69*	1	-2	11	1	-13	-32	2
COc1cc(/C=N/NC(=O)CSc2cc(C)c(Br)cc2C)ccc1O	5	-14	1	2	4	4	.	.
CCc1cccc(CC)c1NC(=O)/C(C#N)=C/c1ccccc1C(F)(F)F	92*	107*	-56*	89*	19	69*	97*	102*
COc1cc(C(C[N+](=O)[O-])c2c(C)[nH]c3ccccc23)ccc1O (stereo not given)	29	18	-3	13	2	17	.	.
Oc1c(C(c2ccccn2)N2CCCCC2)cc(Cl)c2cccnc12 (stereo not given)	13	23	-9	25	0	-9	.	.
COc1cc(OC)cc(-c2cc3nc(C)c(CCC(=O)Nc4nc(C)cs4)c(C)n3n2)c1	43*	25	-12	.	2	28	55*	45
CCOc1ccc(N2CC(C(=O)Nc3cccc(C(=O)NC4CC4)c3)CC2=O)cc1 (stereo not given)	-1	1	6	5	-1	12	.	.
COC(=O)c1ccc(/C=C/C(=O)OCC(=O)NCc2cccs2)cc1	-20	-14	19	-12	-8	-54	.	.
O=[N+]([O-])c1ccc(-c2ccc(/C=N/Nc3nc(N4CCCC4)nc(N4CCCC4)n3)o2)cc1	11	31	-62*	68*	-3	-9	.	.	Mdm2 MdmX conf=91*
CC(C)c1c(C(=O)Nc2ccccc2)c(-c2ccccc2)c(-c2ccc(F)cc2)n1CC[C@@H](O)C[C@@H](O)CC(=O)O	40*	19	-14	.	-2	17	27	-34
O=C(Nc1cccc(S(=O)(=O)N2CCCCC2)c1)c1ccc([N+](=O)[O-])o1	64*	53*	-14	80*	0	88*	34	104*
COC(=O)C1=C(C)N(c2cc(C)cc(C)c2)/C(=C/c2ccc(O)cc2)C1=O	44*	33	11	1	10	-5	24	61*
CC(c1ccccc1)N(NC(=O)C(O)(c1ccccc1)c1ccccc1)C(=O)c1ccccc1 (stereo not given)	17	41	12	12	-4	0	.	.
Cn1c(C(=O)N2CCN(c3ccc(Cl)cc3)CC2)cc2c(=O)[nH]c3ccccc3c21	9	-30	-1	9	1	4	.	.
SMILES	HIF-2a inh	Peg3 promoter	KKLEB tox	TRPM1 prom inh	ABHD5-PLIN5 inh	CF NFkB inh	HIF-2a inh conf	HIF-1a cs	others
N#Cc1c(NC(=O)CSc2ncn[nH]2)sc2c1CCCCC2	90*	24	23	80*	7	18	96*	70*
C=C1CC2(CC(c3ccccc3)OC(c3ccccc3)C2)OC1=O (stereo not given)	87*	96*	-66*	107*	23*	78*	91*	106*
CC[C@]12c3[nH]c4cc(-c5ccco5)ccc4c3CCN1C(=O)[C@@H](CC(=O)NCCCOC)C[C@@H]2C(=O)N1CCN(C(=O)c2ccco2)CC1	6	-3	25	-2	16	-13	.	.
Cc1ccc(C(=O)c2ccc(C)cc2)cc1	-21	-17	1	-27	7	15	.	.
Cc1ccc(OCCn2cc(C(=S)N3CCCC3)c3ccccc32)cc1C	-27	22	-2	-5	-8	-17	.	.	Mdm2 MdmX conf=100*
O=C(Nc1nc2ccccc2s1)c1ccc2sc([C@H]3C[C@H](O)[C@@H](CO)O3)nc2c1	-277	-101	-8	.	2	-6	.	.
C#CCN(C[C@@H]1[C@@H](OC(=O)NCc2ccccc2F)[C@@H](OC(=O)NCc2ccccc2F)Cn2c(=O)n(CCCCCC)c(=O)n21)S(=O)(=O)c1ccc(C)cc1	6	-1	6	.	-7	17	.	.
CCOCCCNC(=O)/C(C#N)=C/c1ccc(-c2ccc(S(=O)(=O)N3CCOCC3)cc2)o1	17	45	-11	-6	9	13	.	.
C#CCN(C[C@@H]1[C@@H](OC(=O)NC2CC2)[C@@H](OC(=O)NC2CC2)CN(C(=O)OC(C)C)N1C(=O)OC(C)C)S(=O)(=O)c1ccc(C)cc1	20	-30	8	.	3	14	.	.
